Drawing on PubChem BioAssay (NCI), this text covers growth for seven molecules.

Assay in all cases: NCI-60 one-dose screen, 48 h (100 = growth as untreated, 0 = no growth, -100 = all killed)
One assay relates to NCI-H226 lung. As to conditions: 10 µM.
Another assay deals with NCI-H322M lung. The following applies: 10 µM.
A further assay relates to HOP-62 NSCLC. The following applies: 10 µM.
Another assay concerns NCI-H460 lung. The following applies: 10 µM.
The test system of a further assay is HOP-92 NSCLC. The following applies: 10 µM.
In the next assay the test system is NCI-H522 lung. As to conditions: 10 µM.
The subject of another assay is A549/ATCC NSCLC. The following applies: 10 µM.
The subject of another assay is COLO 205 colon. The following applies: 10 µM.
The next assay has as its system SF-268 CNS. As to conditions: 10 µM.
A further assay has as its system SF-295 CNS. The following applies: 10 µM.
The next assay concerns SF-539 CNS. As to conditions: 10 µM.
The test system of a further assay is M14 melanoma. The following applies: 10 µM.
In the next assay the test system is HCT-15 colon. As to conditions: 10 µM.
A further assay has as its system SNB-75 CNS. The following applies: 10 µM.
The next assay has as its system SNB-19 CNS. As to conditions: 10 µM.
The next assay concerns U251 CNS. The following applies: 10 µM.
The next assay deals with PC-3 prostate. The following applies: 10 µM.
A further assay concerns SK-MEL-5 melanoma. The following applies: 10 µM.
Another assay deals with UACC-62 melanoma. The following applies: 10 µM.
For the next assay, the system named is MDA-MB-468 breast. As to conditions: 10 µM unless noted.

About 83,000 compounds went through this panel and 20% of them were active in at least one assay; those are over-represented in the sample as a whole.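 Activity criterion: percent growth below 10, measured after cells in 96-well plates were exposed to a single compound concentration for 48 hours.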 Activity calls are given as the source filed them.

As for `COc1cc2oc(-c3cccc(C(=O)Nc4ccc(Cl)cc4)c3)cc(=O)c2c(OCCN)c1OC`, the growth with NCI-H226 lung is -76.6% (active); in the assay on NCI-H322M lung it was -93.7% (active); in the assay on HOP-62 NSCLC, -62.7% (active); with NCI-H460 lung, -87.2% (active); in the assay with HOP-92 NSCLC, -84% (active); with NCI-H522 lung, -87.1% (active). The growth in the assay on A549/ATCC NSCLC was -58.3% (active); in the assay with COLO 205 colon, -75.8% (active); with SF-268 CNS, -76.8% (active); in the assay with SF-295 CNS, -81.4% (active); with SF-539 CNS it was -83.2% (active); with M14 melanoma, -89.7% (active). The growth with HCT-15 colon is -76.6% (active); with SNB-75 CNS, -73.5% (active); with SNB-19 CNS it was -78.7% (active); in the assay with U251 CNS, -84.2% (active); with PC-3 prostate, -87.3% (active); with SK-MEL-5 melanoma, -94.7% (active). For the same molecule, the values for the growth with UACC-62 melanoma and in the assay on MDA-MB-468 breast were -86.7% (active) and -73.4% (active), respectively.
With `COc1cc(Nc2nc(O)c(/C=C3\C=Nc4ccccc43)s2)cc(OC)c1OC`, the growth was -46.5% (active) in the assay with NCI-H226 lung; -47.7% (active) with NCI-H322M lung; -65.9% (active) in the assay on HOP-62 NSCLC; -77.6% (active) with NCI-H460 lung; -72.3% (active) in the assay with HOP-92 NSCLC; -13.6% (active) with NCI-H522 lung. The growth with A549/ATCC NSCLC is -69.4% (active); with COLO 205 colon it was -5.44% (active); with SF-268 CNS, -38.2% (active); in the assay with SF-295 CNS, -73.4% (active); in the assay on SF-539 CNS, -85.3% (active); with M14 melanoma, -18.7% (active). Moreover, the growth is -0.515% (active) with HCT-15 colon; -63.8% (active) in the assay on SNB-75 CNS; -39.4% (active) in the assay on SNB-19 CNS; -79.8% (active) in the assay on U251 CNS; -71.9% (active) with PC-3 prostate; -34.7% (active) in the assay on SK-MEL-5 melanoma. Further, the growth in the assay with UACC-62 melanoma is -65.9% (active); in the assay with MDA-MB-468 breast it was -19.9% (active).
Consider `Cn1cc(-c2cc(N)n3nc(-c4cn(C)c5ccccc45)cc3n2)c2cc(F)ccc21`, for which the growth was -39.8% (active) with NCI-H226 lung; -19.1% (active) in the assay on NCI-H322M lung; -64.6% (active) in the assay on HOP-62 NSCLC; -61.6% (active) with NCI-H460 lung; -78.4% (active) in the assay on HOP-92 NSCLC; -66.3% (active) in the assay on NCI-H522 lung. Moreover, the growth with A549/ATCC NSCLC was -23.5% (active); in the assay with COLO 205 colon, -82.3% (active); with SF-268 CNS it was -63.1% (active); in the assay with SF-295 CNS, -72.6% (active); in the assay with SF-539 CNS, -81.6% (active); in the assay on M14 melanoma, -83.6% (active). Besides, the growth with HCT-15 colon is -80.2% (active); in the assay with SNB-75 CNS it was -67% (active); with SNB-19 CNS, -6.35% (active); in the assay on U251 CNS, -77% (active); in the assay on PC-3 prostate it was -28% (active); in the assay on SK-MEL-5 melanoma, -87.9% (active). The growth in the assay with UACC-62 melanoma is -67.7% (active); with MDA-MB-468 breast, -36.3% (active).
On to `Cn1cc(-c2cc3nc(-c4c[nH]c5ccccc45)cc(N)n3n2)c2cc(Cl)ccc21`, for which the growth in the assay with NCI-H226 lung is -30.4% (active); in the assay with NCI-H322M lung it was -98.8% (active); in the assay with HOP-62 NSCLC it was -86.4% (active); in the assay on NCI-H460 lung it was -58.2% (active); in the assay on HOP-92 NSCLC, -81% (active); in the assay with NCI-H522 lung it was -72.1% (active). The growth with A549/ATCC NSCLC was -84.6% (active); in the assay with COLO 205 colon it was -89.9% (active); in the assay on SF-268 CNS, -44.6% (active); in the assay with SF-295 CNS, -90.9% (active); in the assay with SF-539 CNS it was -92.5% (active); in the assay with M14 melanoma it was -89.3% (active). Besides, the growth is -84% (active) in the assay with HCT-15 colon; -65.9% (active) in the assay on SNB-75 CNS; -78.2% (active) in the assay with SNB-19 CNS; -91.8% (active) with U251 CNS; -85.3% (active) in the assay on PC-3 prostate; -99% (active) in the assay on SK-MEL-5 melanoma. The figures for the growth in the assay with UACC-62 melanoma and with MDA-MB-468 breast were -85.8% (active) and -85.9% (active), respectively.
For the molecule `COc1ccc(Cc2nn(CC(=O)N/N=C/c3ccc([N+](=O)[O-])cc3)c(=O)c3c(C)noc23)cc1`, the growth with NCI-H226 lung is 70.6% (inactive); in the assay with NCI-H322M lung, 78.6% (inactive); in the assay on HOP-62 NSCLC, 39.6% (inactive); in the assay on NCI-H460 lung, 16.6% (inactive); with HOP-92 NSCLC it was 91.6% (inactive); in the assay on NCI-H522 lung, 76.1% (inactive). Moreover, the growth was 22.5% (inactive) with A549/ATCC NSCLC; 82.9% (inactive) in the assay with COLO 205 colon; 77.7% (inactive) in the assay on SF-268 CNS; 92.7% (inactive) in the assay on SF-295 CNS; 34% (inactive) with SF-539 CNS; 70.1% (inactive) in the assay on M14 melanoma. Further, the growth was 83.7% (inactive) in the assay with HCT-15 colon; 99.8% (inactive) with SNB-75 CNS; 59.6% (inactive) in the assay with SNB-19 CNS; 24.4% (inactive) in the assay on U251 CNS; 69.8% (inactive) in the assay on PC-3 prostate; 92.8% (inactive) with SK-MEL-5 melanoma. Further, the growth in the assay with UACC-62 melanoma was 73.9% (inactive); in the assay with MDA-MB-468 breast, 53.1% (inactive).
`C#C[C@]1(O)CC[C@H]2[C@@H]3CC=C4c5sc(Nc6cc(C)cc(C)n6)nc5CC[C@]4(C)[C@H]3CC[C@@]21C`: the growth is 13.8% (inactive) in the assay with NCI-H226 lung; 14.7% (inactive) with NCI-H322M lung; 6.05% (active) with HOP-62 NSCLC; -34.3% (active) in the assay with NCI-H460 lung; -22.2% (active) in the assay on HOP-92 NSCLC; -79.9% (active) in the assay on NCI-H522 lung. For the same molecule, the growth in the assay on A549/ATCC NSCLC is 9.23% (active); in the assay on COLO 205 colon, -95.5% (active); in the assay with SF-268 CNS it was 7.69% (active); with SF-295 CNS, -75.3% (active); in the assay on SF-539 CNS, -66% (active); in the assay with M14 melanoma it was -42.1% (active). For the same molecule, the growth with HCT-15 colon is -69.5% (active); in the assay with SNB-75 CNS, 33.9% (inactive); with SNB-19 CNS, -39.1% (active); in the assay with U251 CNS, -58.9% (active); in the assay with PC-3 prostate, -4.36% (active); with SK-MEL-5 melanoma it was -99.7% (active). Besides, the growth in the assay with UACC-62 melanoma was -53.1% (active); in the assay on MDA-MB-468 breast, -39.3% (active).
On to `COc1ccc(C2OC[C@@]3(C)C4CC[C@]5(C)C(CC=C6C7CC(C)(C)CC[C@]7(C(=O)O)CC[C@]65C)[C@@]4(C)C[C@@H](O)[C@@H]3O2)cc1` (stereo not given in full), for which the growth is 84.5% (inactive) with NCI-H226 lung; 83.5% (inactive) with NCI-H322M lung; 95.5% (inactive) in the assay on HOP-62 NSCLC; 69.1% (inactive) with NCI-H460 lung; 64.8% (inactive) in the assay on HOP-92 NSCLC; 57.1% (inactive) in the assay on NCI-H522 lung. Moreover, the growth in the assay on A549/ATCC NSCLC was 39% (inactive); with COLO 205 colon, 78.8% (inactive); in the assay on SF-268 CNS, 88.8% (inactive); in the assay on SF-295 CNS it was 94.3% (inactive); in the assay on SF-539 CNS it was 95.7% (inactive); with M14 melanoma, 96.8% (inactive). Moreover, the growth is 56% (inactive) in the assay on HCT-15 colon; 97% (inactive) in the assay with SNB-75 CNS; 90.9% (inactive) with SNB-19 CNS; 50.7% (inactive) in the assay with U251 CNS; 49.2% (inactive) in the assay with PC-3 prostate; 80.5% (inactive) with SK-MEL-5 melanoma. Also, the growth in the assay on UACC-62 melanoma is 85.3% (inactive); in the assay on MDA-MB-468 breast, 75.9% (inactive).
